Measurements taken from PubChem BioAssay (Tox21).
Records with an inconclusive call do not appear. The source made the active and inactive calls. Unless noted, the call rests on the fitted dose curve.

How the values were obtained:
[1] = Nuclear factor erythroid 2-related factor 2/antioxidant responsive element (Nrf2/ARE) small molecule agonists: qHTS cell viability counter screen in human keratinocytes (AID 1919968; active means well fitted curve in the direction sought with a large enough effect in the repeat runs; an effect the other way counts as inactive or inconclusive; further: nearly all actives have a fitted effect of over 55% in size; further: potency means the concentration at half of the fitted maximal effect)
Procedure, shortened: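 KeratinoSens HaCaT cells, 1,500/well, preincubated 5 h, then exposed to compounds in DMSO for 23 h at 37 C/5% CO2. Viability read as CellTiter-Fluor fluorescence after 1 h, in the same wells as the ARE-luciferase read.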

[2] = Nuclear factor erythroid 2-related factor 2/antioxidant responsive element (Nrf2/ARE) small molecule agonists: luciferase reporter gene qHTS assay in human keratinocytes (AID 1919969); further: nearly all actives have a fitted effect of over 35% in size; further: potency means the concentration at half of the fitted maximal effect
[3] = target: Gonadotropin-releasing hormone receptor (Homo sapiens) (UniProt P30968); test: Human gonadotropin-releasing hormone receptor (GnRHR) small molecule agonists, calcium flux assay in GnRHR-HEK293 cells (AID 1920063); further: nearly all actives have a fitted effect of over 35% in size
Procedure, shortened: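 HEK293 cells stably expressing human GnRHR were dye-loaded for 1 h at 37 C. Compound was added in agonist mode and fluorescence (Ex/Em 480/540) recorded kinetically for 3 min. Fifteen concentrations, triplicates.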

[4] = target: KiSS-1 receptor (Homo sapiens) (UniProt Q969F8); test: Human kisspeptin (KISS1R) small molecule agonists, calcium flux assay in KISS1R-HEK293 cells (AID 1920064; active means well fitted curve in the direction sought with a large enough effect in the repeat runs; an effect the other way counts as inactive or inconclusive)
Procedure, shortened: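 HEK293 cells stably expressing human KISS1R were loaded with calcium dye for 1 h at 37 C, then given compound; fluorescence (Ex/Em 480/540) was read kinetically for 3 min. Fifteen concentrations, triplicate.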

[5] = G protein-coupled receptor (GPCR) small molecule agonists, calcium flux assay: HEK293 wild type cell line counter screen (AID 1920065)
Procedure, shortened: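 Wild-type HEK293 cells plated 18 h, loaded with calcium dye 1 h at 37 C, then compounds added in agonist mode (ATP as positive control). Kinetic fluorescence Ex/Em 480/540 recorded 3 min at 1 sec intervals; 15 concentrations, triplicate.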

[6] = p53 small molecule agonists, cell-based qHTS assay with human liver microsomes (AID 1963577);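 further: p53 response element beta-lactamase reporter cells with liver microsomes plus NADPH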
Procedure, shortened: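 In this qHTS, p53 response-element beta-lactamase cells receive test compound together with a microsome/NADPH activating system (0.5 mg/mL final each) and are incubated 16 h at 37 C before LiveBLAzer fluorescence detection.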

[7] = p53 small molecule agonists, cell-based qHTS assay with rat liver microsomes (AID 1963578)
Procedure, shortened: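 Agonist mode in p53RE-bla reporter cells, with compounds co-incubated 16 h at 37 C alongside 0.5 mg/mL rat liver microsomes and 0.5 mg/mL NADPH (final), followed by a 2 h LiveBLAzer detection step.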

[8] = p53 small molecule agonists, cell-based qHTS assay with human liver microsomes: qHTS cell viability counter screen (AID 1963579); further: nearly all actives have a fitted effect of over 45% in size
Procedure, shortened: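 Metabolically activated exposure: compounds, human liver microsomes and NADPH (0.5 mg/mL final apiece) were added to p53RE-bla cells seeded 5 h earlier, left 16 h at 37 C, and then assessed for viability by CellTiter-Glo luminescence.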

[9] = p53 small molecule agonists, cell-based qHTS assay: qHTS cell viability counter screen (AID 1963581); further: nearly all actives have a fitted effect of over 45% in size; further: potency means the concentration at half of the fitted maximal effect
Procedure, shortened: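 p53RE-bla HCT-116 cells, compounds added 5 h after plating and incubated 16 h at 37 C. Cytotoxicity measured in the same wells as intracellular ATP by CellTiter-Glo luminescence after 30 min at room temperature.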

[10] = target: 5-hydroxytryptamine receptor 2A (Homo sapiens) (UniProt P28223); test: 5-hydroxytryptamine receptor 2A (HTR2A) small molecule antagonists, cell-based qHTS assay (AID 1963586); further: nearly all actives have a fitted effect of over 45% in size
Procedure, shortened: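 Antagonist-mode intracellular calcium assay: DOI (4 nM) added after 5 min compound pre-incubation at room temperature to dye-loaded HTR2A-CHO cells. Fluorescence followed for 3 min, sampled every second.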

[11] = target: 5-hydroxytryptamine receptor 2A (Homo sapiens) (UniProt P28223); test: 5-hydroxytryptamine receptor 2A (HTR2A) small molecule agonists, cell-based qHTS assay (AID 1963587); further: nearly all actives have a fitted effect of over 30% in size
Procedure, shortened: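 HTR2A-CHO cells, plated 18 h at 37 C/5% CO2, dye-loaded 1 h at 37 C; compounds in DMSO added by pin tool (agonist mode). Intracellular calcium flux read as kinetic fluorescence on FDSS over 2 min at 1 s intervals.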

[12] = target: Muscarinic acetylcholine receptor M1 (Homo sapiens) (UniProt P11229); test: Cholinergic receptor muscarinic 1 (CHRM1) small molecule agonists, cell-based qHTS assay (AID 1963589); further: nearly all actives have a fitted effect of over 35% in size
Procedure, shortened: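 CHO cells stably expressing human CHRM1 were loaded with calcium dye for 1 h at 37 C, then compound was added in agonist mode. Intracellular calcium fluorescence was followed kinetically at 1 s intervals. Fifteen concentrations were tested in three independent runs.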

[13] = target: D(2) dopamine receptor (Homo sapiens) (UniProt P14416); test: Dopamine D2 receptor (DRD2) small molecule antagonists, cell-based qHTS assay (AID 1963595; active means well fitted inhibition curve with a large enough effect in the signal ratio in the repeat runs, with a control signal flat; the % refers to the signal ratio; further: potency means the concentration at half of the fitted maximal effect)
Procedure, shortened: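 In this cell-based antagonist screen, compounds act for 10 min at room temperature before a 30 min challenge with 12 nM quinpirole and 200 nM NKH477. cAMP is quantified by HTRF competition in DRD2-HEK293 cells containing 0.1 mM Ro20-1724.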

[14] = p53 small molecule agonists, cell-based qHTS assay (AID 1963582; active means well fitted activation curve with a large enough effect in the signal ratio in the repeat runs, not every such curve was filed as active; the % refers to the signal ratio)
Procedure, shortened: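 p53RE-bla reporter cells, compounds added in DMSO after 5 h plating, incubated 16 h at 37 C. Beta-lactamase read via 2 h room-temperature LiveBLAzer B/G FRET substrate, fluorescence intensity.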

[15] = cAMP Responsive Elements (CRE) small molecule agonists, cell-based qHTS assay (AID 1963590)
Procedure, shortened: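 CRE-bla HEK 293T cells, 2,000/well in DMEM with 10% dialyzed FBS and 25 mM HEPES, pre-incubated 18 h at 37 C, then exposed to compound 3 h at 37 C. Beta-lactamase reporter read with LiveBLAzer B/G FRET substrate after 2 h at room temperature.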

[16] = target: Beta-2 adrenergic receptor (Homo sapiens) (UniProt P07550); test: Adrenergic beta2 receptor (ADRB2) small molecule antagonists, cell-based qHTS assay (AID 1963592); further: series mostly up to about 92 µM; nearly all actives have a fitted effect of over 50% in size
Procedure, shortened: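 Cells (CHO, stable ADRB2 overexpression) incubated 18-20hr at 37C; compounds added from DMSO; agonist mix (1nM isoproterenol, 100uM IBMX, 25uM Ro-20-1724) added; 0.5hr RT; d2-cAMP and anti-cAMP-cryptate added; 1hr RT; 665/615 nm read.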

[17] = target: D(2) dopamine receptor (Homo sapiens) (UniProt P14416); test: Dopamine D2 receptor (DRD2) small molecule agonists, cell-based qHTS assay (AID 1963594); further: nearly all actives have a fitted effect of over 35% in size
Procedure, shortened: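 HEK293 cells stably expressing DRD2 were cultured 24 h at 37 C, then given Ro20-1724 (0.1 mM final) and compounds for 10 min at room temperature. NKH477 (200nM) was then added for 30 min. cAMP was read by HTRF.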

[18] = target: Muscarinic acetylcholine receptor M1 (Homo sapiens) (UniProt P11229); test: Cholinergic receptor muscarinic 1 (CHRM1) small molecule antagonists, cell-based qHTS assay (AID 1963588); further: nearly all actives have a fitted effect of over 40% in size
Procedure, shortened: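 CHRM1-CHO calcium-flux assay, antagonist mode. Cells were seeded 18 h, dye-loaded 1 h at 37 C and given compound for 5 min at RT, then acetylcholine was added at 50nM. FDSS fluorescence was read 3 min; 15 concentrations, three runs.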

[19] = cAMP Responsive Elements (CRE) small molecule antagonists, cell-based qHTS assay (AID 1963591; active means well fitted inhibition curve with a large enough effect in the signal ratio in the repeat runs, not every such curve was filed as active; the % refers to the signal ratio)
Procedure, shortened: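 CRE-bla HEK293T cells plated 18 h, then given compound plus NKH477 at 0.25 uM final for 3 h at 37C. Beta-lactamase reporter read with LiveBLAzer B/G FRET substrate after 2 h at room temperature.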

[20] = target: Beta-2 adrenergic receptor (Homo sapiens) (UniProt P07550); test: Adrenergic beta2 receptor (ADRB2) small molecule agonists, cell-based qHTS assay (AID 1963593);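 further: CHO cells stably overexpressing human ADRB2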
Procedure, shortened: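 CHO cells stably over-expressing ADRB2 were plated overnight at 37C, then dosed with compounds plus a stimulation mix containing 100uM IBMX and 25uM Ro-20-1724 for 0.5hr at room temperature. cAMP was measured by HTRF competition, 1hr.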
On the % scale 0 is the no-effect control and ±100 the full control effect.

Sequence of 5-hydroxytryptamine receptor 2A (Homo sapiens) (P28223 whole entry, looked up): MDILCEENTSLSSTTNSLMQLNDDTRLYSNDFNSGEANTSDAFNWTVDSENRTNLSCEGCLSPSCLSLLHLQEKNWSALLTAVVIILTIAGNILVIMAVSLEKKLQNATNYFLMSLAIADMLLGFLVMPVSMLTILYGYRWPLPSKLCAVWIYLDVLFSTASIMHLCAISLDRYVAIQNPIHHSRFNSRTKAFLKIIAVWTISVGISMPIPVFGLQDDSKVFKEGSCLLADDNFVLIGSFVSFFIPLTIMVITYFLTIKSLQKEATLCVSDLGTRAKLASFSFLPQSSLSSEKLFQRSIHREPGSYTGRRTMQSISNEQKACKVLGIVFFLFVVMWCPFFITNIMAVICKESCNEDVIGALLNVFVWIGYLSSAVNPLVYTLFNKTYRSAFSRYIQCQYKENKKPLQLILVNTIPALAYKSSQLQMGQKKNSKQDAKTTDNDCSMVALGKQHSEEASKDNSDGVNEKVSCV
Sequence of KiSS-1 receptor (Homo sapiens) (Q969F8 whole entry, looked up): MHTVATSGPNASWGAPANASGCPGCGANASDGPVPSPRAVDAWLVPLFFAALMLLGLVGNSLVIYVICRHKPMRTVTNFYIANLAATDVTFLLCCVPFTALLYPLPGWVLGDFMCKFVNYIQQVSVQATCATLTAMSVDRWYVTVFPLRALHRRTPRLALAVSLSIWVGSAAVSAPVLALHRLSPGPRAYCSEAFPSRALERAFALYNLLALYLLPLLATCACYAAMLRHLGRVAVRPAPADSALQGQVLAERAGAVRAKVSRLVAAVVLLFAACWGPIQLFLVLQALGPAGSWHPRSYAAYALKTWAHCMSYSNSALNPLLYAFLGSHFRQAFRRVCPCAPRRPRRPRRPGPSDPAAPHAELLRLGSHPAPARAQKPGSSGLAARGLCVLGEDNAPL
Sequence of D(2) dopamine receptor (Homo sapiens) (P14416 whole entry, looked up): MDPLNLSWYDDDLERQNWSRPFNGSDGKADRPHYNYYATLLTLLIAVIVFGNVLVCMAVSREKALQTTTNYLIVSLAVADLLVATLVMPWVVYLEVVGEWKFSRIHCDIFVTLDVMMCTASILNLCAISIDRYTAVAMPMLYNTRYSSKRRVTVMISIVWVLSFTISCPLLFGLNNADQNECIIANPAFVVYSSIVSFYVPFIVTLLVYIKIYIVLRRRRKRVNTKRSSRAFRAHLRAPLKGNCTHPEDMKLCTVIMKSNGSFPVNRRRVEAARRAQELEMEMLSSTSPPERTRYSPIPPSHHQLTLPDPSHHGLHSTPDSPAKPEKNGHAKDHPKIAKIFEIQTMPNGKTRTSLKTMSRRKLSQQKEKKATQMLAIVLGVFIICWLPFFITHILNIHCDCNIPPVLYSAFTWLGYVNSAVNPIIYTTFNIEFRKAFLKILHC
Sequence of Muscarinic acetylcholine receptor M1 (Homo sapiens) (P11229 whole entry, looked up): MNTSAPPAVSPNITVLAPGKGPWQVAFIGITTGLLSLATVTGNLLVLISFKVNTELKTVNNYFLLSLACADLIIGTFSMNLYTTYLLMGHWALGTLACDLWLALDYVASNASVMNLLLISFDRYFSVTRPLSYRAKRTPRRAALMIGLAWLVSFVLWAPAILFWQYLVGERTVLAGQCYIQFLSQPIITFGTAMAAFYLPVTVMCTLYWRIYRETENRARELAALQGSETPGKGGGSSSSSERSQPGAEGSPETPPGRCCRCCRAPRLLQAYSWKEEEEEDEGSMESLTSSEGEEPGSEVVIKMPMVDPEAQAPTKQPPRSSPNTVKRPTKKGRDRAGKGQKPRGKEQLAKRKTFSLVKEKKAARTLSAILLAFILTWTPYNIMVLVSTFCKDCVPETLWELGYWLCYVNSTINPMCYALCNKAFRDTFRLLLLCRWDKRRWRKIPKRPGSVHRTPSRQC
Sequence of Beta-2 adrenergic receptor (Homo sapiens) (P07550 whole entry, looked up): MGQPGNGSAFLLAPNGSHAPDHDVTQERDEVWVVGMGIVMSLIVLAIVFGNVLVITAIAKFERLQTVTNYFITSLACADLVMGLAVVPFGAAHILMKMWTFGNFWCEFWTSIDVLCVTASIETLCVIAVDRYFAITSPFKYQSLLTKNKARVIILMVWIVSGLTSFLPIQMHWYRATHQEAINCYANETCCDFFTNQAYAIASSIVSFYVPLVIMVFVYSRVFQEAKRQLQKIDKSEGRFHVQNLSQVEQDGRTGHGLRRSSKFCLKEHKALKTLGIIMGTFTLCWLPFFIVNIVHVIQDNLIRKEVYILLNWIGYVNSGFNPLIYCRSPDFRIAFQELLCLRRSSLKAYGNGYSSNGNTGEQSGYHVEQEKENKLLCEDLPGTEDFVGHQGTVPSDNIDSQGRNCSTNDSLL
Sequence of Gonadotropin-releasing hormone receptor (Homo sapiens) (P30968 whole entry, looked up): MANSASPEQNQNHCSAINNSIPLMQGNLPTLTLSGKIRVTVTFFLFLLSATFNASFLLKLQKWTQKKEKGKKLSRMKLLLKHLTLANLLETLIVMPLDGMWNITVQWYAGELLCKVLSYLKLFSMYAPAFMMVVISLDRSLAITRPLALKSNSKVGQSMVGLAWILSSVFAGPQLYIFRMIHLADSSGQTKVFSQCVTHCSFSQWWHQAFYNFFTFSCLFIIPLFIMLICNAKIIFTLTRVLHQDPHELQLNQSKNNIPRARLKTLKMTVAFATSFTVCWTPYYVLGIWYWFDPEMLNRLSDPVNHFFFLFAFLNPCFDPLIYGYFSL

CCOC(=O)O[C@H](C)OC(=O)c1ccc2c(c1)cc(C(=O)NC1CCN(C(C)C)CC1)n2Cc1cc(-c2ccc(Cl)s2)on1
inactive: Potency [2] | Potency [3] | outcome [4] | outcome [5] | Potency [6] | Potency [7] | Potency [8] | Potency [10] | Potency [11] | Potency [12]
active: Potency [1] 11.4 µM | Potency [9] 38.1 µM | Potency [13] 50.9 µM

C#C[C@]1(OC(C)=O)CC[C@H]2[C@@H]3CCC4=C[C@@H](OC(C)=O)CC[C@@H]4[C@H]3CC[C@@]21C
inactive: Potency [1] | Potency [2] | Potency [3] | outcome [4] | outcome [5] | Potency [6] | Potency [7] | Potency [8] | Potency [9] | Potency [14] | Potency [15] | Potency [16] | Potency [17] | Potency [13]

O=C1OCc2ccccc21
inactive: Potency [1] | Potency [2] | Potency [3] | outcome [4] | outcome [5] | Potency [6] | Potency [7] | Potency [8] | Potency [9] | Potency [14] | Potency [18] | Potency [12] | Potency [15] | Potency [19] | Potency [16] | Potency [20] | Potency [17] | Potency [13]

C/C=C/C=C/CCCCCCCO
inactive: Potency [1] | Potency [3] | outcome [4] | outcome [5] | Potency [6] | Potency [7] | Potency [8] | Potency [9] | Potency [11] | Potency [18] | Potency [12] | Potency [16] | Potency [17]
active: Potency [2] 68.6 µM

CCCCN1C=CN(C)C1
inactive: activity change, negative = cytotoxicity [1] 3.2% [at 19 µM] | activity, positive = activation [2] 5.6% [at 19 µM] | activity change [3] 1.08% [at 11.8 µM, stronger effect = higher value] | activation [4] 2.8% [at 15.8 µM] | activation [5] 0.0752% [at 11.8 µM] | activation [6] -0.103% [at 13.5 µM] | activation [7] 0.456% [at 13.6 µM] | activity change, negative = cytotoxicity [8] -6.5% [at 13.5 µM] | activity change, negative = cytotoxicity [9] -5.52% [at 13.5 µM] | activity, negative = inhibition [10] -10.9% [at 12.7 µM] | activation [11] 7.66% [at 15.9 µM] | activity, negative = inhibition [18] 0.644% [at 12.6 µM] | activation [15] -0.578% [at 19 µM] | activity change, negative = inhibition [19] -0.722% [at 18.9 µM] | activity change, negative = inhibition [16] 3.2% [at 19 µM] | activation [17] 0.42% [at 19 µM] | activity change, negative = inhibition [13] 2.35% [at 18.9 µM]

CCOC(=O)CC(CC(=O)OCC)(OC(C)=O)C(=O)OCC
inactive: Potency [1] | Potency [2] | Potency [3] | outcome [4] | outcome [5] | Potency [6] | Potency [7] | Potency [8] | Potency [14] | Potency [10] | Potency [11] | Potency [18] | Potency [12] | Potency [15] | Potency [19] | Potency [16] | Potency [17] | Potency [13]

COc1cccc(O)c1O
active: Potency [2] 28.4 µM
inactive: Potency [1] | Potency [3] | outcome [4] | outcome [5] | Potency [6] | Potency [7] | Potency [8] | Potency [14] | Potency [10] | Potency [11] | Potency [18] | Potency [12] | Potency [15] | Potency [16]
